# Reference: PubChem BioAssay (NCI)
# About 79,000 compounds went through this panel and 15% of them were active in at least one assay; those are over-represented in the sample as a whole. Values without a mark were called inactive. The source made the active and inactive calls. Cut-off read from the data, not from the text of the source: active = growth inhibition above about 70%; inactive = the rest.
# Tests used:
# [1] = NCI Yeast Anticancer Drug Screen. Data for the wt1 strain (AID 149);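 note: 0% = growth of vehicle-treated wt1 cultures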; details: S. cerevisiae wt1 strain (SPY 50644) growth inhibition, stronger effect = higher value
# Summary of the method: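 Using yeast strain wt1, compound-induced growth inhibition was determined against vehicle-treated cultures.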
# [2] = NCI Yeast Anticancer Drug Screen. Data for the rad50EPP+ strain (AID 151);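 note: 0% = growth of vehicle-treated control cultures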; details: S. cerevisiae rad50 mutant strain, stronger effect = higher value
# Summary of the method: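 Compounds were applied to the rad50EPP+ yeast strain, which bears a defined DNA repair alteration, and growth inhibition was determined relative to vehicle-treated cultures.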
# [3] = NCI Yeast Anticancer Drug Screen. Data for the mgt1 strain (AID 153); details: S. cerevisiae mgt1 mutant growth inhibition, stronger effect = higher value
# Summary of the method: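 Strain: mgt1 yeast, one of a set carrying defined DNA damage repair or cell cycle control alterations. Compound-treated growth compared with vehicle.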
# [4] = NCI Yeast Anticancer Drug Screen. Data for the rad50 strain (AID 155);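 note: 0% = growth of vehicle-only cultures of the same strain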; details: S. cerevisiae rad50 strain growth inhibition, stronger effect = higher value
# Summary of the method: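 Relative growth inhibition (compound vs vehicle) was measured in yeast with a defined repair-gene alteration.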
# [5] = NCI Yeast Anticancer Drug Screen. Data for the mec2-1 strain (AID 157); details: S. cerevisiae mec2-1 strain, stronger effect = higher value
# Summary of the method: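 Strain: mec2-1 (DNA repair/cell cycle alteration). Compound exposure, then growth measured; inhibition expressed relative to vehicle.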
# [6] = NCI Yeast Anticancer Drug Screen. Data for the rad14 strain (AID 159);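 note: 0% = growth of vehicle-treated control cultures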; details: S. cerevisiae rad14 strain growth inhibition, stronger effect = higher value
# Summary of the method: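 Screen for anticancer potential: a yeast strain altered in DNA damage repair is grown with compound, and reduced growth is quantified against vehicle controls.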
# [7] = NCI Yeast Anticancer Drug Screen. Data for the sgs1 mgt1 strain (AID 161);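 note: 0% = growth of cultures given vehicle only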; details: S. cerevisiae sgs1 mgt1 strain, stronger effect = higher value
# Summary of the method: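 Inhibition of yeast growth, normalised to vehicle-treated controls, is reported for a strain bearing genetic alterations in DNA damage repair.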
# [8] = NCI Yeast Anticancer Drug Screen. Data for the CLN2oe strain (AID 163);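 note: 0% = growth of vehicle-only control cultures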; details: S. cerevisiae CLN2oe strain, stronger effect = higher value
# Summary of the method: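 Growth of a genetically modified yeast strain is measured after compound exposure and compared with cultures given vehicle alone.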
# [9] = NCI Yeast Anticancer Drug Screen. Data for the cln2 rad14 strain (AID 165);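 note: 0% = growth equal to vehicle treated cultures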; details: S. cerevisiae cln2 rad14 strain, stronger effect = higher value
# Summary of the method: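 Compounds are applied to the cln2 rad14 yeast strain, and growth is then compared with that of vehicle-treated cultures to give inhibition.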
# [10] = NCI Yeast Anticancer Drug Screen. Data for the bub3 strain (AID 167); details: S. cerevisiae bub3 mutant strain, stronger effect = higher value
# Summary of the method: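 Screening used yeast with an engineered genetic alteration affecting cell cycle control. Compound-exposed cultures were compared with vehicle cultures, and reduced growth was taken as inhibition.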
# [11] = NCI Yeast Anticancer Drug Screen. Data for the wt2 strain (AID 169);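 note: 0% = growth of vehicle-treated yeast cultures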; details: S. cerevisiae wt2 strain growth inhibition, stronger effect = higher value
# Summary of the method: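 This strain belongs to a panel of yeast strains with defined genetic alterations in DNA damage repair or cell cycle control. Compounds are applied, and growth inhibition is measured against vehicle-treated cultures.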
# [12] = NCI Yeast Anticancer Drug Screen. Data for the sgs1 strain (AID 173);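 note: 0% = growth of vehicle-only control cultures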; details: S. cerevisiae sgs1 mutant, stronger effect = higher value
# Summary of the method: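 Growth of a yeast strain bearing a defined genetic alteration is measured after compound treatment. Inhibition is expressed relative to vehicle-only controls.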
# [13] = NCI Yeast Anticancer Drug Screen. Data for the mlh1 rad18 strain (AID 175); details: S. cerevisiae mlh1 rad18 strain growth inhibition, stronger effect = higher value
# Summary of the method: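 Read-out is yeast growth inhibition, calculated against vehicle-only controls. The compound was applied to a strain engineered with DNA damage repair alterations.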
# [14] = NCI Yeast Anticancer Drug Screen. Data for the rad18 strain (AID 177); details: S. cerevisiae rad18 mutant growth inhibition, stronger effect = higher value
# Summary of the method: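 Growth of the mutant yeast strain after compound exposure, normalised to vehicle-only cultures.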
# [15] = NCI Yeast Anticancer Drug Screen. Data for the mlh1 strain (AID 171);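 note: 0% = growth of vehicle-treated control cultures of the same strain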; details: S. cerevisiae mlh1 strain growth inhibition, stronger effect = higher value
# Summary of the method: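 Growth of the mutant yeast strain after compound exposure, expressed as inhibition relative to vehicle-only controls.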
# [16] = at 5.0 µM (retest, dose inferred, filed as 0.5)
# [17] = at 50.0 µM (retest, dose inferred, filed as 5.0)
smiles,measurement,setting,value
CS(=O)(=O)O.[Ag],growth inhibition,[1]; at 1.2 µM,77% (active)
same,growth inhibition,[1]; at 3.7 µM,99% (active)
same,growth inhibition,[1]; at 11.0 µM,99% (active)
same,growth inhibition,[1]; at 33.0 µM,99% (active)
same,growth inhibition,[1]; at 100.0 µM,98% (active)
same,growth inhibition,[2]; at 1.2 µM,92% (active)
same,growth inhibition,[2]; at 3.7 µM,99% (active)
same,growth inhibition,[2]; at 11.0 µM,100% (active)
same,growth inhibition,[2]; at 33.0 µM,99% (active)
same,growth inhibition,[2]; at 100.0 µM,98% (active)
same,growth inhibition,[3]; at 1.2 µM,65%
same,growth inhibition,[3]; at 3.7 µM,99% (active)
same,growth inhibition,[3]; at 11.0 µM,99% (active)
same,growth inhibition,[3]; at 33.0 µM,99% (active)
same,growth inhibition,[3]; at 100.0 µM,98% (active)
same,growth inhibition,[4]; at 1.2 µM,71% (active)
same,growth inhibition,[4]; at 3.7 µM,99% (active)
same,growth inhibition,[4]; [16],100% (active)
same,growth inhibition,[4]; at 11.0 µM,99% (active)
same,growth inhibition,[4]; at 33.0 µM,99% (active)
same,growth inhibition,[4]; [17],100% (active)
same,growth inhibition,[4]; at 50.0 µM,91.5% (active)
same,growth inhibition,[4]; at 100.0 µM,98% (active)
same,growth inhibition,[5]; at 1.2 µM,67%
same,growth inhibition,[5]; at 3.7 µM,99% (active)
same,growth inhibition,[5]; [16],100% (active)
same,growth inhibition,[5]; at 11.0 µM,100% (active)
same,growth inhibition,[5]; at 33.0 µM,99% (active)
same,growth inhibition,[5]; [17],98% (active)
same,growth inhibition,[5]; at 50.0 µM,92.5% (active)
same,growth inhibition,[5]; at 100.0 µM,98% (active)
same,growth inhibition,[6]; at 1.2 µM,59%
same,growth inhibition,[6]; at 3.7 µM,99% (active)
same,growth inhibition,[6]; at 11.0 µM,98% (active)
same,growth inhibition,[6]; at 33.0 µM,98% (active)
same,growth inhibition,[6]; at 100.0 µM,97% (active)
same,growth inhibition,[7]; [16],-25%
same,growth inhibition,[7]; [17],99% (active)
same,growth inhibition,[7]; at 50.0 µM,93.5% (active)
same,growth inhibition,[8]; at 1.2 µM,62%
same,growth inhibition,[8]; at 3.7 µM,99% (active)
same,growth inhibition,[8]; at 11.0 µM,98% (active)
same,growth inhibition,[8]; at 33.0 µM,99% (active)
same,growth inhibition,[8]; at 100.0 µM,98% (active)
same,growth inhibition,[9]; [16],55%
same,growth inhibition,[9]; [17],98% (active)
same,growth inhibition,[9]; at 50.0 µM,92.2% (active)
same,growth inhibition,[10]; at 1.2 µM,80% (active)
same,growth inhibition,[10]; at 3.7 µM,98% (active)
same,growth inhibition,[10]; [16],4%
same,growth inhibition,[10]; at 11.0 µM,99% (active)
same,growth inhibition,[10]; at 33.0 µM,96% (active)
same,growth inhibition,[10]; [17],98% (active)
same,growth inhibition,[10]; at 50.0 µM,92% (active)
same,growth inhibition,[10]; at 100.0 µM,97% (active)
same,growth inhibition,[11]; at 1.2 µM,27%
same,growth inhibition,[11]; at 3.7 µM,99% (active)
same,growth inhibition,[11]; at 11.0 µM,98% (active)
same,growth inhibition,[11]; at 33.0 µM,99% (active)
same,growth inhibition,[11]; at 100.0 µM,98% (active)
same,growth inhibition,[12]; at 1.2 µM,89% (active)
same,growth inhibition,[12]; at 3.7 µM,100% (active)
same,growth inhibition,[12]; at 11.0 µM,100% (active)
same,growth inhibition,[12]; at 33.0 µM,100% (active)
same,growth inhibition,[12]; at 100.0 µM,98% (active)
same,growth inhibition,[13]; [16],100% (active)
same,growth inhibition,[13]; [17],100% (active)
same,growth inhibition,[13]; at 50.0 µM,43.8%
same,growth inhibition,[14]; at 1.2 µM,76% (active)
same,growth inhibition,[14]; at 3.7 µM,100% (active)
same,growth inhibition,[14]; at 11.0 µM,99% (active)
same,growth inhibition,[14]; at 33.0 µM,99% (active)
same,growth inhibition,[14]; at 100.0 µM,98% (active)
O=C(O)c1ccc2cc(Cl)c3ccccc3c2c1,growth inhibition,[1]; at 1.2 µM,-4%
same,growth inhibition,[1]; at 3.7 µM,3%
same,growth inhibition,[1]; at 11.0 µM,11%
same,growth inhibition,[1]; at 33.0 µM,30%
same,growth inhibition,[1]; at 100.0 µM,43%
same,growth inhibition,[3]; at 1.2 µM,-1%
same,growth inhibition,[3]; at 3.7 µM,-4%
same,growth inhibition,[3]; at 11.0 µM,15%
same,growth inhibition,[3]; at 33.0 µM,41%
same,growth inhibition,[3]; at 100.0 µM,60%
same,growth inhibition,[4]; at 1.2 µM,2%
same,growth inhibition,[4]; at 3.7 µM,12%
same,growth inhibition,[4]; [16],23%
same,growth inhibition,[4]; at 11.0 µM,31%
same,growth inhibition,[4]; at 33.0 µM,52%
same,growth inhibition,[4]; [17],93% (active)
same,growth inhibition,[4]; at 50.0 µM,94.9% (active)
same,growth inhibition,[4]; at 100.0 µM,67%
same,growth inhibition,[5]; at 1.2 µM,-5%
same,growth inhibition,[5]; at 3.7 µM,7%
same,growth inhibition,[5]; [16],1%
same,growth inhibition,[5]; at 11.0 µM,25%
same,growth inhibition,[5]; at 33.0 µM,44%
same,growth inhibition,[5]; [17],89% (active)
same,growth inhibition,[5]; at 50.0 µM,94% (active)
same,growth inhibition,[5]; at 100.0 µM,54%
same,growth inhibition,[6]; at 1.2 µM,0%
same,growth inhibition,[6]; at 3.7 µM,7%
same,growth inhibition,[6]; at 11.0 µM,20%
same,growth inhibition,[6]; at 33.0 µM,42%
same,growth inhibition,[6]; at 100.0 µM,58%
same,growth inhibition,[7]; [16],35%
same,growth inhibition,[7]; [17],93% (active)
same,growth inhibition,[7]; at 50.0 µM,93.9% (active)
same,growth inhibition,[8]; at 1.2 µM,-10%
same,growth inhibition,[8]; at 3.7 µM,-13%
same,growth inhibition,[8]; at 11.0 µM,23%
same,growth inhibition,[8]; at 33.0 µM,41%
same,growth inhibition,[8]; at 100.0 µM,57%
same,growth inhibition,[9]; [16],30%
same,growth inhibition,[9]; [17],92% (active)
same,growth inhibition,[9]; at 50.0 µM,92.8% (active)
same,growth inhibition,[10]; at 1.2 µM,-4%
same,growth inhibition,[10]; at 3.7 µM,1%
same,growth inhibition,[10]; [16],17%
same,growth inhibition,[10]; at 11.0 µM,17%
same,growth inhibition,[10]; at 33.0 µM,31%
same,growth inhibition,[10]; [17],86% (active)
same,growth inhibition,[10]; at 50.0 µM,91.4% (active)
same,growth inhibition,[10]; at 100.0 µM,30%
same,growth inhibition,[11]; at 1.2 µM,-3%
same,growth inhibition,[11]; at 3.7 µM,0%
same,growth inhibition,[11]; at 11.0 µM,15%
same,growth inhibition,[11]; at 33.0 µM,42%
same,growth inhibition,[11]; at 100.0 µM,56%
same,growth inhibition,[15]; at 1.2 µM,0%
same,growth inhibition,[15]; at 3.7 µM,4%
same,growth inhibition,[15]; at 11.0 µM,26%
same,growth inhibition,[15]; at 33.0 µM,49%
same,growth inhibition,[15]; at 100.0 µM,66%
same,growth inhibition,[12]; at 1.2 µM,0%
same,growth inhibition,[12]; at 3.7 µM,8%
same,growth inhibition,[12]; at 11.0 µM,29%
same,growth inhibition,[12]; at 33.0 µM,53%
same,growth inhibition,[12]; at 100.0 µM,68%
same,growth inhibition,[13]; [16],58%
same,growth inhibition,[13]; [17],93% (active)
same,growth inhibition,[13]; at 50.0 µM,94.8% (active)
same,growth inhibition,[14]; at 1.2 µM,2%
same,growth inhibition,[14]; at 3.7 µM,3%
same,growth inhibition,[14]; at 11.0 µM,19%
same,growth inhibition,[14]; at 33.0 µM,39%
same,growth inhibition,[14]; at 100.0 µM,55%
